Data on 108 sequences can be found in PubChem BioAssay AID1347426 (Functional Genomics Laboratory (NCATS/FGL), 2020).

Among all 31,000 sequences or so, about 1,400 (4.5%) were called active. The full list was thinned out, with actives kept by preference. A number with no mark means an inactive call.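 How the source made its calls: active means median seed-adjusted z-score above 1 or below -1; inactive means the rest.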

The experiment is described as follows: Novel Modifiers of Survival Motor Neuron (SMN) Protein: Gene Identification via Genome-wide siRNA Screen.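 Further: luminescence tracks full-length SMN protein made from the SMN2 reporter.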 Particulars: HEK293T SMN2-luciferase reporter, siRNA knockdown, 72 h; actives lie on both sides. The method in brief: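 Luciferase signal, proportional to full-length SMN made from an SMN2 cDNA reporter in stable HEK293T cells, was read 72 h after siRNA reverse transfection. Values were expressed as MAD scores after non-targeting-control normalization and log10 conversion; seed analysis flagged off-targets.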
For the sequence GCACUUAUAUGACAGCGAATT against SIM1, the median seed-adjusted z-score was -0.0177. For the sequence UGAAUUACCUGGACCGUUUTT against CCND2, the median seed-adjusted z-score is -0.819. For CCACCGAUUUGAUCCCAAATT against NAPSA, the median seed-adjusted z-score is -0.336.

Regarding GAGACAAGCUUCAACCACATT against SERPINA5, the median seed-adjusted z-score is -1.01 (active). Take AAGACUCACUUGUUCAACATT against ZNF772: the median seed-adjusted z-score was 0.817.

CCUUCUAUCAUGUAAGCUATT against IL1A: the median seed-adjusted z-score was 1.12 (active). For the sequence CAACUGCUAGCUGAACGAATT against ITIH2, the median seed-adjusted z-score was 0.262. In the case of CUGGAAGUGUUAUUCCUAATT against FOXD4L1 it was 0.271. As for CAGGUCAAGUGUUACCGAUTT against ZCCHC13, the median seed-adjusted z-score is -0.297. Regarding GCACCAUAGUGACACUGAATT against IFNAR2, the median seed-adjusted z-score was -0.219.

As to AAACAAUUCCAGUCCAGUUTT against IL8RA, the median seed-adjusted z-score was 0.316. In the case of GCAGUAGACUGAGCAGCAATT against TMTC4 it was -1.16 (active). Turning to GGCCUAAGCUAAAUCGAGATT against SKP2, the median seed-adjusted z-score is -0.126. With CUAGCAACAUGGACAUAUUTT against STS, the median seed-adjusted z-score was -0.392. On to GGAGGCUCGUUUUCCCGUATT against EGR4, for which the median seed-adjusted z-score was 0. On to UACCUGUGGUCAUUCCUUATT against HHATL, for which the median seed-adjusted z-score is 0.497. As for GCAUCGACAUGGUUUCCGATT against GABRB3, the median seed-adjusted z-score was 0.0757. CGUGCGGACAAUAAGCAAATT against MYO1C: the median seed-adjusted z-score is 0.566. CCACCUUGCAGAAAACCGATT against ITPR3: the median seed-adjusted z-score was -1.28 (active).

Consider GUGUGGUCAUUCAACUUGATT against ZNF324B, for which the median seed-adjusted z-score was 0.176. Turning to GCACGUACCGCUUCGAAAATT against SLC4A10, the median seed-adjusted z-score was 0.026. As for CCGUGGUUACAGAAACGUATT against ABHD3, the median seed-adjusted z-score is -0.126. The same measure for CUGUUUGGUUUAUUCGAUUTT against ZW10: 0.199; for GGCUGUCCUUAGUACCAGATT against CFTR: -1.23 (active); for CAGGUAUUCUGGUCAAUAUTT against ATL3: 0.201.

As to CCUCCUUGUUAGUGUCUUUTT against CLEC11A, the median seed-adjusted z-score is -1.1 (active). With CAACUGUUCCUGUAUUGAATT against SLCO4C1, the median seed-adjusted z-score is -0.116. For CGGCAAGAGUGUCCAGUAUTT against RNF5, the median seed-adjusted z-score was -0.0342. AGCUCCCUGCCUUUAAUAATT against CHPF: the median seed-adjusted z-score was 0.248.

With GUGCAUAAGUGUUAGGGAATT against SLC17A2, the median seed-adjusted z-score was 0.141. Consider GAUCUACACUUGGAUGGAUTT against SAP18, for which the median seed-adjusted z-score was 2.14 (active). The same measure for GGAACAGGAUGAAUAUGCATT against HADHB: -0.188. Consider GGAAUACUCAGAUCGGGAATT against MAP3K3, for which the median seed-adjusted z-score is -0.182. In the case of CCAUCGGCAUCACCUUCUATT against SLC35C2 it was -0.483.

As for UGACGUAGGCAUAAACGGATT against PCDH11Y, the median seed-adjusted z-score was 0.186. CGUGUACCCGUUUGACUUUTT against SGSH: the median seed-adjusted z-score is 0.383.

Consider CCUUUGCCCUGUUCAAGGATT against CYP17A1, for which the median seed-adjusted z-score was -1.39 (active). Turning to CAACAAUCCUAUAAUUCCATT against UBE2Q2, the median seed-adjusted z-score was 0.146. For the sequence CAGCAUACAUGUUUAGUGATT against TRPC6, the median seed-adjusted z-score is -0.527. For the sequence GAUGAACCCUGGAACUUCATT against ZNF354B, the median seed-adjusted z-score was 0.393. Regarding GAACAUCCGUGAGCAAGGATT against KCNJ8, the median seed-adjusted z-score was 0.329. GGAGAUAGCUUUGCCUAUATT against RBM15B: the median seed-adjusted z-score is -0.183. For the sequence GUGUCUGGAUUUUCACUGATT against F11, the median seed-adjusted z-score is -0.0319.

Take ACAUGCAGCUGGUAAGGAUTT against MFSD4: the median seed-adjusted z-score was -1.89 (active). On to GCCUUAGUGUGCCUCCCAATT against APLN, for which the median seed-adjusted z-score was 0.0181.

UCAAUACUGUGGGUUCUUATT against FBLN2: the median seed-adjusted z-score was 0.176. On to GCGUGUAAAUUCUACUGCATT against RB1, for which the median seed-adjusted z-score was 0.49. For the sequence CUAAUAACAGGGUACAGUATT against ZNF238, the median seed-adjusted z-score is -0.491.

On to UGGUGCUGUUGGUAAAACATT against CDC42, for which the median seed-adjusted z-score was -0.0938. As to AAACUUGCCUGAGUACAAATT against KCNH3, the median seed-adjusted z-score is -0.509. In the case of GGACUGUCAAUCUUAGAUATT against GRK4 it was -0.267; in that of GGGUUAGACGGAUACAAGATT against LILRA2, -0.103; in that of GGACUUACCUUCAACCAAUTT against RSF1, 0. Take CAAAACUAGUAAUCCUUAUTT against CDK8: the median seed-adjusted z-score was -1.47 (active). For the sequence GAUUGUCUUCGGUCUAUUATT against STAM, the median seed-adjusted z-score is 0.

With GGAAGAACUUUCUCGGUAATT against TIMP2, the median seed-adjusted z-score is 0.0444. In the case of GGAUGUUUUCCGGUUCAUATT against LOC4951, the median seed-adjusted z-score is 0.0691.

On to GAACUCAUGUCCGACAUAATT against STX1A, for which the median seed-adjusted z-score was 0. For the sequence UGACCACACUUCUCAGCUATT against IL9R, the median seed-adjusted z-score was -1.33 (active). GCAUCGCUGUAGGUUUUGATT against THBS2: the median seed-adjusted z-score was -0.721. For the sequence CAAUGACUAUGAAUAAGUATT against SLC9A2, the median seed-adjusted z-score is -1.02 (active). In the case of CUAUAUCUCCAACACUUUUTT against SMARCD3 it was 0.247; in that of CCUCAGAGCUCAAUCAUCUTT against CD5, 0.0416. As to GCGUCGUGGUCAUGAACAATT against PIP5K1C, the median seed-adjusted z-score is -0.13. Take GCUGGUCCCUUGGAUAAGATT against MED1: the median seed-adjusted z-score was -0.855. Turning to CCACUGUCCUGUUUGAGAUTT against FKBP6, the median seed-adjusted z-score was -1.12 (active). For CAAAUCCUGUCUAACAAAATT against MYH7, the median seed-adjusted z-score is 0.659. For ACAUCUAUUUGUGACCUUATT against NHLH2, the median seed-adjusted z-score was 0.

In the case of GACAAUAUCCUACCCAUUUTT against SLC25A16, the median seed-adjusted z-score is 0.0479. For the sequence GUACCCUGGAGGAAAGCGATT against GNRH2, the median seed-adjusted z-score was 1.13 (active). Take CCAGAAACGUACACCUGAUTT against COX7B: the median seed-adjusted z-score was -1.16 (active). For the sequence GAACUAAUCAGGAAGCUUATT against DHX40, the median seed-adjusted z-score was -0.75. As for GCAACGUGAUCAAAGGUAUTT against GNA13, the median seed-adjusted z-score is 0. For the sequence GGGUCCAACAUUCCGAAUATT against CHD1, the median seed-adjusted z-score is -1.03 (active).

GGACAGGAAGAUACAAGAATT against GPR113: the median seed-adjusted z-score was -0.434. In the case of GCUCGAGUGGAAGAACUCATT against GLMN it was 0.

For GGAUUAAAGAGAAGAUCUATT against ERH, the median seed-adjusted z-score is -1.25 (active).

For the sequence GCAGGUCACGGUUGAUGUATT against FANCA, the median seed-adjusted z-score is 0.418. The same measure for GGAAGUGCCCAGUGACUUATT against SLPI: 0.274. In the case of GAUCGAUUCAUACCAUAUATT against MCM8, the median seed-adjusted z-score is 0.279. On to CAACGGAAGUGCUACUACUTT against FCER2, for which the median seed-adjusted z-score is -1.75 (active). The same measure for GCCGAGGAACAAUCUCUCATT against RASGRP4: 0.162; for CCAAAGCUCUCAUCGGAGATT against GNS: 0; for GGUCAUGCAGGGUUGGAAATT against ALDH1B1: 0.105. As to CUACGUCUCGGGUCCAGAUTT against HOXA11, the median seed-adjusted z-score is -0.222. As to CGACUGAACAAACCCUAUATT against ERCC3, the median seed-adjusted z-score was 0.155.

As to GAAAUACCCUCACAUGUUATT against LSM2, the median seed-adjusted z-score was -1.48 (active). On to CAUUGUCGUUGGUGCAGUATT against ADCY10, for which the median seed-adjusted z-score was -0.573. With CACUAGAUCGCGAUAAUAATT against DDB1, the median seed-adjusted z-score was 0.231. Consider ACACCUCUCCGGACACCAATT against IRF3, for which the median seed-adjusted z-score was 0.0117.

AGGCCUUGGUGGAACAUGUTT against PSAP: the median seed-adjusted z-score is 0.107. GGCUUAUUGGAGCUCUUAATT against CSE1L: the median seed-adjusted z-score was 0.425.

For CUAUAGCUGUCUCCCAGAATT against PRICKLE2, the median seed-adjusted z-score is -1.12 (active). Take CUGUAGAUCUUUGUCAAAATT against DUS4L: the median seed-adjusted z-score is 0.525. On to CAAGAGCAGUUUAAUAGCATT against BAT3, for which the median seed-adjusted z-score is 0.567. The same measure for GGACUUGAGAGAUCUCUUUTT against DAB1: 0.307; for GAGGCUCGGUAAUCAAUGATT against DERL1: 0.22. On to UAAUCAAUCUGGAAUGUUUTT against BMP8B, for which the median seed-adjusted z-score is 0. Take GACCCGUACUUCAUGAAGATT against SF3A2: the median seed-adjusted z-score is -1.7 (active).

For the sequence GAACGGCUCUUAAGAUCAATT against CACNA1D, the median seed-adjusted z-score was -0.0856. Turning to GGCAGAUCCUGACCUUUGATT against PRMT7, the median seed-adjusted z-score was 0.204. Turning to GGAGCCUUGUUGAUCCUUATT against FRAP1, the median seed-adjusted z-score was -1.02 (active).

For the sequence CUUCAAGAAUAAGUACGAATT against KRT7, the median seed-adjusted z-score is 0. On to CUAUGACCCUUACCCGUAUTT against FMOD, for which the median seed-adjusted z-score was -1.32 (active). Turning to GCAUGUUGGUUCACUAUGATT against TPST1, the median seed-adjusted z-score was -0.00547.

In the case of CGAAAACAGGAGAUCAUUATT against CAMK2G, the median seed-adjusted z-score was -0.107. On to GGAUAAGGACGACCAGAUUTT against HPCAL4, for which the median seed-adjusted z-score was 0.282. For CCACCAAUGUAGUCUAUCATT against PAPSS2, the median seed-adjusted z-score was -0.201.
